Screening data as filed in PubChem.
Most compounds without a hit are left out; they make up all but 1.4% or so of the library.
uPA surface inh: blocks generation of uPA at the cell surface. AID 540303. cell surface uPA generation assay, qHTS. 0.31% of 330,000 active. Potency, µM (doses to about 38.3 µM), without a hit: at the highest dose activity change, negative = inhibition, most hits filed as inhibitors; active = well fitted inhibition curve with a large enough effect; inconclusive = small, poorly fitted or top-dose-only effect; inactive = no such curve, though single readings can be large or run the other way; tested in mouse RAW 264.7 cells; note: potency is the fitted concentration of half-maximal effect; % is set by controls: 0 for no effect and ±100 for the full control effect; nearly all actives have a fitted effect of over 55% in size
p53 reactivator: restores transcriptional activity of mutant p53; Potency, µM (top dose mostly 92.2 µM), for the others: at the highest dose activity change, positive = activation, actives largely listed as activators; 0.063% of 320,000 active; H1299 p53-A138V BP100-luciferase reporter, luminescence, 24 h; note: potency is the fitted concentration of half-maximal effect; % of control where 0% means no effect; nearly all actives have a fitted effect of over 45% in size
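p53-null H1299 cells stably carrying temperature-sensitive p53-A138V and a BP100-luciferase reporter were pinned with compounds (4-point, 1:5 series) and held 24 hrs at 37 deg C. Luminescence was read 10 min after detection reagent.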
KCNH2 3.1 inh: KCNH2 3.1 (human) potassium channel inhibition; activity change, % (tested at about 1.8 µM); AID 720553; U2OS KCNH2 3.1, thallium flux FluxOr; active compounds read low; 0.95% of 340,000 active;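 active = maximum activity change below -70%; inconclusive = maximum activity change from -70% to -50%; inactive = maximum activity change above -50%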;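 note: thallium influx rate constant from kinetic fluorescence after stimulation buffer; % is set by controls: 0 for no effect and ±100 for the full control effect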
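Thallium flux via FluxOr fluorescence (Red40 quencher, 45 min loading) in U2OS cells virally expressing the KCNH2 3.1 isoform (1.77 x 10^8 /mL virus, overnight at 37 C). Rate constants from 2-min kinetic reads post-stimulation, normalised to positive and negative controls.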
S-ASM inh: human S-ASM enzyme inhibition; P17405; placental ASM, HMU-PC fluorogenic substrate, 60 min; Potency, µM (series often up to 57.5 µM), inactives show top-dose activity change, negative = inhibition, hits mostly inhibitors; 0.006% of 340,000 active; note: potency is the fitted concentration of half-maximal effect
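qHTS format. ASM enzyme prepared from human placenta hydrolyses the fluorogenic substrate HMU-PC0 (9 uM final) over 60 min at 37 °C after a 10 min compound preincubation.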
Mm-Cpn inhibitor: M. maripaludis TRiC chaperonin inhibition; purified Mm-Cpn ATPase, ADP Transcreener TR-FRET; 0.031% of 330,000 active; Potency, µM (highest dose often 76.9 µM), without a hit: top-dose activity, negative = inhibition, actives largely listed as inhibitors; note: potency is the fitted concentration of half-maximal effect; % is set by controls: 0 for no effect and ±100 for the full control effect; nearly all actives have a fitted effect of over 80% in size
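Reaction buffer contained 30 mM Tris pH 7.4, 100 mM KCl, 5 mM MgCl2 and 1 mM DTT. Mm-CPN (25 nM final) hydrolysed 10 uM ATP over 30 min at 37°C; ADP was read by HTRF.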
hERG WT inh: blocks the wildtype human KCNH2 potassium channel. activity change, % at 1.84 µM. U2OS, BacMam KCNH2, thallium flux FluxOr; active compounds read low. AID 720551. Q12809. 0.37% of 340,000 active;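 active = maximum activity change below -70%; inconclusive = maximum activity change between -70% and -50%; inactive = maximum activity change above -50%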; note: % is set by controls: 0 for no effect and ±100 for the full control effect
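U2OS cells were transduced with wild-type KCNH2 virus (2.03 x 10^8 / mL) for 4 h at room temperature, then cultured overnight at 37 C. Thallium flux was read with FluxOr dye. Rate constants were normalized to DMSO controls.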
* hit, by the source's call; u = inconclusive; x = not tested or not shown. Unless noted, calls come from the whole dose curve; as a rule, active = well fitted curve in the direction sought with a large enough effect; inconclusive = small, poorly fitted or top-dose-only effect, or another doubt; inactive = no such curve, though single readings can be large; an effect the other way counts as inactive or inconclusive.

SMILES | uPA surface inh | p53 reactivator | KCNH2 3.1 inh | S-ASM inh | Mm-Cpn inhibitor | hERG WT inh
CCCCN1CCc2c(c3ccccc3n2Cc2ccccc2)C1 | -32.4% | -12.1% | -94.0* | 11.0% | -1.9% | u
OCC1OC(n2cnc3c(SCc4ccccc4)ncnc32)C(O)C1O (stereo not given) | 4.9% | x | x | -1.3% | x | 19.8
C[C@H](CO)N1C[C@H](C)[C@H](CN(C)C(=O)c2ccc3ccn(C)c3c2)OCc2cnnn2CCCC1=O | x | x | -1.9 | x | x | -0.3
C#CCOCCOCCOCCNc1nc(N2CCN(C(=O)Cn3cc(CCO)nn3)CC2)nc(N2CCN(C(=O)[C@H](CCCCN)n3cc(CC(C)O)nn3)CC2)n1 (stereo not given in full) | -1.1% | x | 11.0 | 5.2% | x | -2.5
O=C(/C(N=Nc1cccc([N+](=O)[O-])c1)=C(/O)c1ccc(Br)cc1)C(F)(F)F | x | 14.2% | x | x | -8.8% | x
O=C(C1=C[C@H](C2CC2)C[C@H](OCCCCO)O1)N1CCOCC1 | 3.9% | -0.8% | -24.1 | -18.3% | x | -88.6*
COC(=O)c1ccccc1NN=Nc1ccccc1[N+](=O)[O-] | x | x | 18.0 | x | x | -13.7
CC(C)Oc1ccc(S(=O)(=O)N2CCOCC2)cc1NC(=O)CSc1nnc(C2CC2)n1C | x | x | 4.0 | x | x | 0.8
CCC(C)SCC(=O)Nc1ccc(S(=O)(=O)N2CCOCC2)cc1OC (stereo not given) | -9.6% | -3.6% | 18.7 | 1.6% | -0.6% | 23.9
CC(CN1CCN(CCOCCO)CC1)CN1c2ccccc2Sc2ccc(Cl)cc21 (stereo not given) | x | x | -101.7* | x | x | 0.2
CC(Oc1ccc(F)cc1)C(=O)Nc1ccccc1C(=O)N1CCCCC1 (stereo not given) | -14.6% | -7.9% | -9.2 | 3.6% | -1.1% | -4.7
Cn1c(=O)c(C(=O)CN2CCN(S(=O)(=O)c3ccccc3)CC2)c(N)n(Cc2ccccc2)c1=O | -3.7% | -8.9% | 3.3 | 6.1% | -0.7% | 1.3
Cc1ccc(Nc2ccc(N3CCN(c4ccc([N+](=O)[O-])cc4)CC3)nn2)cc1 | -14.2% | -2.9% | -108.9* | -1.0% | 0.5% | -85.5*
CCCCN(CCCC)CC(O)COc1ccccc1C(=O)Nc1ccccc1 (stereo not given) | 0.0% | 5.5% | -73.6* | 7.5% | -0.3% | 21.6
CC(C)N(CCC(=O)c1ccc2ccccc2c1)Cc1ccccc1 | 3.16µM* | -18.6% | 5.1 | -10.0% | -0.3% | -3.7
O=[N+]([O-])c1ccc(S(=O)(=O)N(CC(O)CN2CCCCC2)c2ccccc2)cc1 (stereo not given) | 6.4% | 0.0% | -14.9 | -2.7% | 0.3% | 14.0
Cc1ccc2c(c1)N(C(=O)CCC(=O)NCCCN1CCN(C)CC1)CCO2 | -8.4% | x | -21.5 | 3.2% | -1.9% | -5.1
c1ccc(Oc2ccccn2)cc1 | -0.7% | x | 17.5 | -0.8% | x | -4.8
COc1ccc(CCNC(=O)c2ccc(NC(=O)CC3SC(N4CCCC4)=NC3=O)cc2)cc1OC (stereo not given) | 15.2% | x | -3.6 | -0.1% | x | 1.8
COc1ccc(CCNC(=O)C2CCN(Cc3nc(-c4ccccc4C)oc3C)CC2)cc1OC | x | -0.5% | -20.9 | 4.2% | -6.0% | 23.5
O=C(CCN1CCCCC1=O)NC1CCCc2c1cnn2-c1ccccc1F (stereo not given) | 2.9% | -2.3% | -6.4 | 1.0% | 3.2% | 2.1
O=C(CCN1C(=O)/C(=C/c2ccccc2Cl)SC1=S)NC1C=CS(=O)(=O)C1 (stereo not given) | 7.94µM* | 5.8% | -1.2 | -4.5% | 1.1% | 7.9
O=[N+]([O-])c1cccc2nc3ccccc3c(NCCCn3ccnc3[N+](=O)[O-])c12 | -10.5% | x | -6.9 | -1.9% | x | -22.1
O=C(Nc1ccc2c(c1)OCCO2)c1c(F)cccc1F | u | 22.4µM* | -8.6 | -2.6% | -0.7% | -15.5
COc1cc(O)c(C(CCN2CCN(c3ccccc3)CC2)c2ccc3c(c2)OCO3)c(OC)c1 (stereo not given) | -15.9% | 0.9% | -89.8* | -4.7% | 0.0% | u
SMILES | uPA surface inh | p53 reactivator | KCNH2 3.1 inh | S-ASM inh | Mm-Cpn inhibitor | hERG WT inh
CCCC(=O)c1ccc(N2CCCCC2)c(F)c1 | u | -1.2% | 21.0 | -1.0% | -0.1% | -1.7
CC(=O)N1CCN(c2ccc(NC(=O)c3ccco3)cc2)CC1 | -3.9% | u | 9.1 | -4.4% | 0.4% | 0.2
CCn1c2ccccc2c2cc(NC(=O)c3cc(OC)cc(OC)c3)ccc21 | 2.24µM* | 7.1% | -25.4 | -5.2% | u | 2.4
CC(=O)NCc1cc(-c2nn(C)c(=O)c3ccccc23)ccc1C | -6.2% | 0.7% | -11.7 | 2.2% | 1.3% | -10.0
O=C1C=C(NCC2CCCO2)C2(CCCCC2)O1 (stereo not given) | 6.4% | 6.3% | -78.7* | -1.3% | -0.1% | -12.7
CCOc1ccccc1NC(=O)c1ccc(OCC)c([N+](=O)[O-])c1 | 5.8% | 5.8% | -18.9 | 6.6% | 1.0% | 2.4
COc1ccc(-c2cc(C#N)nc(Cl)n2)cc1 | -8.9% | -7.4% | -80.2* | 106.7% | -2.5% | -5.8
C[C@@H]1CN([C@H](C)CO)C(=O)c2cc(Br)cnc2O[C@@H]1CN(C)C(=O)c1ccccc1 | x | x | -4.5 | x | x | -30.4
CC(C)NS(=O)(=O)c1ccc(NC(=S)NC(=O)c2ccc(-c3ccccc3)cc2)cc1 | x | 5.1% | -75.2* | -20.3% | -2.8% | 0.6
CSc1ccccc1NC(=O)c1ccco1 | x | 5.4% | 26.7 | 4.6% | -1.3% | -281.1*
NS(=O)(=O)c1ccc(CCNCc2ccccc2OCc2ccc(F)cc2)cc1 | -1.8% | -10.3% | -75.8* | -1.3% | 2.1% | -32.9
COc1ccccc1C1CCN(Cc2ccc(C)cc2)CC1 | -5.6% | -3.3% | -83.5* | -1.4% | 0.2% | 38.6
Cc1ccc2c(CC(=O)Nc3ccc(N4CCN(C)CC4)cc3C)coc2c1 | -0.7% | 13.3% | -82.8* | -2.1% | -0.7% | 30.5
Cc1ccc(S(=O)(=O)N2C=CC(C(F)(F)F)=NCC2)cc1 | 5.9% | -3.0% | 13.3 | -0.5% | 0.1% | -76.5*
CN(C)c1ccc(C=c2c3ccccc3n3c2cc(-c2ccc(Cl)cc2)[n+]3C)cc1 | -11.3% | x | -190.6* | -4.2% | x | -207.1*
N#Cc1cnn(-c2cccc(Cl)c2)c1N | -8.5% | -2.1% | -86.4* | 2.4% | -1.1% | -4.5
O=C(Nc1ccccc1)c1ccccc1OCc1ccc(F)cc1 | -2.1% | 13.4% | 7.4 | -1.2% | -4.0% | -5.8
Cn1cnnc1SCC(=O)Nc1sc2c(c1C(N)=O)CCC2 | 3.9% | 5.3% | -22.1 | u | -0.9% | -284.2*
COc1cc(OC)c2c(C)cc(=O)oc2c1C(CCN1CCN(c2ccccc2)CC1)c1ccc2c(c1)OCO2 (stereo not given) | 22.5% | -0.8% | -102.8* | -8.4% | -1.6% | -91.6*
